# Reference: PubChem BioAssay (NCATS)
# Several values for one entry are separate records, joined by “and”; a condition that tells them apart may be missing. Identical values can stand only once. Inconclusive results are not listed. Entries that show only a call come without a potency. Activity calls are given as the source filed them. Unless noted, calls follow the shape of the dose curve; as a rule, active = well fitted curve in the direction sought with a large enough effect; inconclusive = small, poorly fitted or top-dose-only effect, or another doubt; inactive = no such curve, though single readings can be large; an effect the other way counts as inactive or inconclusive.
# Legend:
# [1] = target: D(1A) dopamine receptor (Homo sapiens) (UniProt P21728); experiment: HTS Assay for Allosteric Agonists of the Human D1 Dopamine Receptor: Primary Screen for Antagonists (AID 488983);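 also: calcium flux response to an EC80 dopamine challenge measured with no-wash dye; nearly all actives have a fitted effect of over 65% in size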; also: potency is read from the fitted curve at half-maximal effect
# Chain of D(1A) dopamine receptor (Homo sapiens) (P21728 whole entry, looked up): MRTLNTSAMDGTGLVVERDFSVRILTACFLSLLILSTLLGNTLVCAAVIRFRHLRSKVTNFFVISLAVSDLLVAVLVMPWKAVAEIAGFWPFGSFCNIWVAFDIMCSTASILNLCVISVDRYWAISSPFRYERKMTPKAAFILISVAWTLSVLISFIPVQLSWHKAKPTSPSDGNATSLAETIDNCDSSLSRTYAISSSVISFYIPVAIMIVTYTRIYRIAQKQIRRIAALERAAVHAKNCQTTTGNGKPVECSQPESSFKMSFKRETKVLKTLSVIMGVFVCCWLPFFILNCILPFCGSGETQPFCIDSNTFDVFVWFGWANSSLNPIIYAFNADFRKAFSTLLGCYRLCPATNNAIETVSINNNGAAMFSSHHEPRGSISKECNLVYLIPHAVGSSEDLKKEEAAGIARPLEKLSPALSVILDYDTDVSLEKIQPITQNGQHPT
# Summary of the method: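 Tetracycline-induced HEK293 T-REx cells expressing force-coupled D1 were plated overnight at 30 C, dye-loaded for calcium, and read kinetically. Compounds were pinned in, then an EC80 dopamine challenge followed after 180 s to reveal antagonism.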
# [2] = Validation screen for small molecules that induce genotoxicity in human embryonic kidney (HEK293T) cells expressing luciferase-tagged ELG1 (AID 493106)
# Summary of the method: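 HEK293T cells expressing luciferase-tagged ELG1 were exposed to compound or DMSO vehicle for 16 hr at 37 °C, 5% CO2. Genotoxic stress raises ELG1 levels, so increased luciferase signal after ONE-Glo addition and 30 min at room temperature marks hits.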
# [3] = target: ATPase family AAA domain-containing protein 5 (Homo sapiens) (UniProt Q96QE3); experiment: Validation screen for small molecules that inhibit ELG1-dependent DNA repair in human embryonic kidney (HEK293T) cells expressing luciferase-tagged ELG1 (AID 493107);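 also: cells co-treated with the DNA-damaging agent 5-fluorouridine alongside compound; series mostly up to about 46 µM; inhibitors lower the ELG1-luciferase luminescence signal; nearly all actives have a fitted effect of over 70% in size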
# Summary of the method: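 HEK293T cells expressing luciferase-tagged ELG1 were co-treated with 5-fluorouridine and compound or DMSO for 16 hr at 37 °C, 5% CO2. Luciferase activity was then read with ONE-Glo after 30 min at room temperature; suppressed signal indicates blocked ELG1 function.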
# [4] = Nrf2 qHTS screen for inhibitors: Validation (AID 493153; active = well fitted inhibition curve with a large enough effect in the main read-out, with a control signal flat, not every such curve was filed as active; also: potency is read from the fitted curve at half-maximal effect); conditions: Potency: luciferase luminescence; viability change: measured here: cytotoxicity max response
# Summary of the method: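 A549 cells carrying an ARE-driven firefly luciferase reporter, in 5% FBS OPTI-MEM, were treated with compounds in concentration-response for 18-24 h at 37°C. Viability was read by CellTiter-Fluor fluorescence, then Nrf2 activity by luciferase luminescence.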
# [5] = qHTS for Inhibitors of Cell Surface uPA Generation: Validation Assay (AID 493164);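 also: RAW 264.7 macrophage cells exposed to compound for 18 h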
# Summary of the method: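 RAW 264.7, 4000 cells/well, o/n plating; cpd 7-pt 1:5 dilution 2.45 nM–38.3 uM final; 18 h, 37 C/5% CO2; ATP-Lite, 5 s luminescence exposure.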
# [6] = target: Peptidyl-prolyl cis-trans isomerase NIMA-interacting 1 (Homo sapiens) (UniProt Q13526); experiment: qHTS Validation Assay to Find Inhibitors of Pin1 (AID 504536; active = well fitted inhibition curve with a large enough effect in the polarisation, with a control signal flat, not every such curve was filed as active; the % refers to the polarisation)
# Chain of Peptidyl-prolyl cis-trans isomerase NIMA-interacting 1 (Homo sapiens) (Q13526 whole entry, looked up): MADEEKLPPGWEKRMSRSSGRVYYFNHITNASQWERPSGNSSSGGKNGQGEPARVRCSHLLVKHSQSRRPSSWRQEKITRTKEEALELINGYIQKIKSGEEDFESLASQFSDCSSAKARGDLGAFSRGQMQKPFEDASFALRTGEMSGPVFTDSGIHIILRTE
# Summary of the method: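 Fluorescence polarization competition: compounds (titration) displace HiFluor-488-labeled Pin1-1b peptide from Pin1 (0.3 uM final) in pH 7.5 HEPES buffer with DTT, 10 min at room temperature; %Activity normalized to no-enzyme wells, curves fitted.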
# [7] = target: Phosphoglycerate kinase, glycosomal (Trypanosoma brucei brucei) (UniProt P07378); experiment: qHTS Validation Assay to Find Inhibitors of Phosphoglycerate Kinase (AID 504547)
# Chain of Phosphoglycerate kinase, glycosomal (Trypanosoma brucei brucei) (P07378 whole entry, looked up): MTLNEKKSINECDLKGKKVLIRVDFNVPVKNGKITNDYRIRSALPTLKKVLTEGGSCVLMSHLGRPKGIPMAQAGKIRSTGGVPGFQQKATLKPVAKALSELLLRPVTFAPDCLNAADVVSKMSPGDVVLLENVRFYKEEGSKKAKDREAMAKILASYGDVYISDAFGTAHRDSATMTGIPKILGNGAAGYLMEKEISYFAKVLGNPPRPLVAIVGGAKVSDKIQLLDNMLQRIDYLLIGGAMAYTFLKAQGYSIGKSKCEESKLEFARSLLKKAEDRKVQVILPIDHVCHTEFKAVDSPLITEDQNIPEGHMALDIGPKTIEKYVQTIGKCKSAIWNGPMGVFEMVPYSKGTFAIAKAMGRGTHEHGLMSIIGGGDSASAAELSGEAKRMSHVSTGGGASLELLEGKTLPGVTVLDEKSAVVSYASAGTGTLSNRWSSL
# Summary of the method: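 Substrate/PGK mix plus compound; reaction started with GAPDH (100nM final) to form 1,3-BPG; 60 min RT; Kinase-Glo Plus 10 min; luminescence. TEA 100mM pH 7.6, MgCl2 5mM, Tween-20 0.01%.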
# [8] = target: phosphoglycerate mutase (Leishmania major) (UniProt Q4Q090); experiment: qHTS Validation Assay to Find Inhibitors of Phosphoglycerate Mutase (AID 504548); conditions: Potency: inhibition qHTS; also: potency is read from the fitted curve at half-maximal effect
# Chain of phosphoglycerate mutase (Leishmania major) (Q4Q090 1-553): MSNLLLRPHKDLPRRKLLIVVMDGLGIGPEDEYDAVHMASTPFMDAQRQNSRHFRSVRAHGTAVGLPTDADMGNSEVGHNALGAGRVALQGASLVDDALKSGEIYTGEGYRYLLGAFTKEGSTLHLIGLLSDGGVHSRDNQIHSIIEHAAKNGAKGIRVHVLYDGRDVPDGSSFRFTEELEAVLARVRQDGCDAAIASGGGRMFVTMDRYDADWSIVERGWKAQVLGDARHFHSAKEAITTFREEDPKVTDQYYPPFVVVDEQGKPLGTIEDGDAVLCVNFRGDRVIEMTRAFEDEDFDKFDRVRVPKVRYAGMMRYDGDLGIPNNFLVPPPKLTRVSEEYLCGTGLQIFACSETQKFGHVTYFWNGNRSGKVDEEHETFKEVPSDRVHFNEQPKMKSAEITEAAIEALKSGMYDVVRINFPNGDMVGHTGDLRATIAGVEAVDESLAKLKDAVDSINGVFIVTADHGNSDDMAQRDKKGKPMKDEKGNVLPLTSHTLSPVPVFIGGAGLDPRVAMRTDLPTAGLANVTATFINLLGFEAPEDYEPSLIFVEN
# Summary of the method: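 Inhibition of L. major PGAM was assessed by Kinase-GloPlus luminescence following a 45-minute room-temperature reaction with enzyme at 1.25nM final.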
# [9] = qHTS for Inhibitors of ATXN expression: Validation (AID 588378); also: nearly all actives have a fitted effect of over 75% in size; also: potency is read from the fitted curve at half-maximal effect
# Summary of the method: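 Validation of ATXN2 expression inhibitors uses a cell-based luciferase fusion reporter in HEK293 cells, with 24 h compound exposure and paired viability (fluorescence) and reporter (luminescence) end-point reads.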
# [10] = target: Thyrotropin-releasing hormone receptor (Homo sapiens) (UniProt P34981); experiment: qHTS for Small Molecule Agonists and Allosteric Enhancers of Human TRH Receptor: Validation Screen for Agonists (AID 493127;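 active = calcium activation more than 3 SD above the typical response in the agonist read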;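 also: intracellular calcium rise by fluo-8 fluorescence before TRH EC20 addition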); conditions: TRH receptor agonist cell assay; at 2 µM; stronger effect = higher value
# Chain of Thyrotropin-releasing hormone receptor (Homo sapiens) (P34981 whole entry, looked up): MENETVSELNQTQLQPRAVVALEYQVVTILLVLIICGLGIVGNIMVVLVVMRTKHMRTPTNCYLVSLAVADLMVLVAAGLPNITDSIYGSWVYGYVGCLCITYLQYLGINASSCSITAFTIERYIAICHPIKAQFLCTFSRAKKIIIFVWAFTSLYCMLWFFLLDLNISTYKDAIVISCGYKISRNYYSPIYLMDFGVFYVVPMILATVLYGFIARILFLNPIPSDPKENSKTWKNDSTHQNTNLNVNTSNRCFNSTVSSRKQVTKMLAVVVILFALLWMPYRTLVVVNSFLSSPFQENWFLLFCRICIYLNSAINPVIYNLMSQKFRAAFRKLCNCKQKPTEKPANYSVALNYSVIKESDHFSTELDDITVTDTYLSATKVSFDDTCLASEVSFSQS
# Summary of the method: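 TRHR-expressing cells were plated overnight in serum-containing medium, then loaded with fluo-8 calcium dye at room temperature for 30 min–1.5 h. After a 10 s baseline, compound was pin-transferred and calcium fluorescence (ex 480/em 530) read kinetically for agonist response.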
# [11] = Validation screen for small molecules that induce DNA re-replication in SW480 colon adenocarcinoma cells (AID 504364); also: potency is read from the fitted curve at half-maximal effect
# Summary of the method: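 SW480 cells seeded at 250 per well were exposed to compound or DMSO for 48 hr at 37 C, 5% CO2, then stained with Hoechst for 40 min. DNA content per nucleus was imaged (405 nm ex, 500-530 nm em).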
# [12] = target: Ubiquitin carboxyl-terminal hydrolase 1 (Homo sapiens) (UniProt O94782); experiment: Inhibitors of USP1/UAF1: Pilot qHTS (AID 504865); also: nearly all actives have a fitted effect of over 35% in size; also: potency is read from the fitted curve at half-maximal effect
# Chain of Ubiquitin carboxyl-terminal hydrolase 1 (Homo sapiens) (O94782 whole entry, looked up): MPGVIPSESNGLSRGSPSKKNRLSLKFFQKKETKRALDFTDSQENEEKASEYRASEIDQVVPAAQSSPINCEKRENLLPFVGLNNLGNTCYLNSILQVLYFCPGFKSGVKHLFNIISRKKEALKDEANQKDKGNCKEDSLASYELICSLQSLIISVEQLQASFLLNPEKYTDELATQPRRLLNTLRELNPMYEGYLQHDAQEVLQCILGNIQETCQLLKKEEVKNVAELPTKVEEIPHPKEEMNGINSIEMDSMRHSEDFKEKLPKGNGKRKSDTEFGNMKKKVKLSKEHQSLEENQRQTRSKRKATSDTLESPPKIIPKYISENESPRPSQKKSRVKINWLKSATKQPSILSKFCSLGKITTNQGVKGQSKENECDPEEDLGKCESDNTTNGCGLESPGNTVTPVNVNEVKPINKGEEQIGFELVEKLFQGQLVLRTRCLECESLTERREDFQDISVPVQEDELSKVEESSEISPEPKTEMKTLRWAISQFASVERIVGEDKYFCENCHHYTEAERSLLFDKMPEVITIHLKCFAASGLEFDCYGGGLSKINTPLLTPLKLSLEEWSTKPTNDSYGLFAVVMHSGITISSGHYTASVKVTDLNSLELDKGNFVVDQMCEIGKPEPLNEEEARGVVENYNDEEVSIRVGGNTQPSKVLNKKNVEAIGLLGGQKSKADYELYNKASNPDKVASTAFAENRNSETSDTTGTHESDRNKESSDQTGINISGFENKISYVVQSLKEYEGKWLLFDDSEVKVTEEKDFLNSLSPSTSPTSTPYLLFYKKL
# Summary of the method: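 Kinetic fluorescence assay: 1nM USP1/UAF1, 15 min compound preincubation, then 150nM Ub-Rho; 480/540 nm.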
# [13] = target: DNA dC->dU-editing enzyme APOBEC-3G (Homo sapiens) (UniProt Q9HC16); experiment: qHTS for inhibitors of Vif-A3G interactions: Validation (AID 588379)
# Chain of DNA dC->dU-editing enzyme APOBEC-3G (Homo sapiens) (Q9HC16 whole entry, looked up): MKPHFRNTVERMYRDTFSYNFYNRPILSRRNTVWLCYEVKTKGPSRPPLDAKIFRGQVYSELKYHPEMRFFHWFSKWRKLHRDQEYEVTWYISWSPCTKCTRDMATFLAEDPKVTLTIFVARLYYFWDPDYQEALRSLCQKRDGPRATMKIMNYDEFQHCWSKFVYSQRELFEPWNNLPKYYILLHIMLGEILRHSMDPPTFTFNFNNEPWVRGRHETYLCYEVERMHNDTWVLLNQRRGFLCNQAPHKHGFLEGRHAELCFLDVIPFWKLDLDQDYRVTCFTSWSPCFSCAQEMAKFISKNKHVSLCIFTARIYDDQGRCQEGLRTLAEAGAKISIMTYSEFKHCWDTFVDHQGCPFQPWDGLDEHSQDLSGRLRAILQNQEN
# Summary of the method: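 HeLa cells stably expressing Vif and A3G-eYFP, 700 cells/well, incubated overnight at 37 deg C, then exposed to compound overnight at 37 deg C. Inhibition of Vif-mediated degradation read as increased yellow fluorescence (Ex 488/Em 500-530) by laser-scanning cytometry.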
# [14] = target: Bile acid receptor (Homo sapiens) (UniProt Q96RI1); experiment: qHTS assay for small molecule antagonists of farnesoid X receptor signaling (AID 588526; calls by dose curve)
# Chain of Bile acid receptor (Homo sapiens) (Q96RI1 whole entry, looked up): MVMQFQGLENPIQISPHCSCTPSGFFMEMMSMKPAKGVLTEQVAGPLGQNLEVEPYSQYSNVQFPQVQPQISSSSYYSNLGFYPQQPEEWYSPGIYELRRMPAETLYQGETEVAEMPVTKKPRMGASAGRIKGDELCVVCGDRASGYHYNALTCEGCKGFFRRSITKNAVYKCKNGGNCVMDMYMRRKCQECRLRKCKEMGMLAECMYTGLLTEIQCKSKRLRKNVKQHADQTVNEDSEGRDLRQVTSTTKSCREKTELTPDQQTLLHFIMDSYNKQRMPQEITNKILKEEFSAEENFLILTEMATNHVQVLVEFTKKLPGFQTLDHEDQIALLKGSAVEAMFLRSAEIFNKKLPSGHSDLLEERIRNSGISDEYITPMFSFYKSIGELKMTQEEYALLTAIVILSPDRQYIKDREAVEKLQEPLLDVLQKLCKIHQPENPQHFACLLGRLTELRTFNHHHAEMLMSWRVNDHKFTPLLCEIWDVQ
# Summary of the method: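 Concentration-response titrations were fitted to the Hill equation for half-maximal inhibition and maximal response, with data normalised to 50 uM chenodeoxycholic acid and DMSO control wells. Cells: FXR-UAS-bla HEK293T, dialyzed FBS.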
# [15] = target: Glucocorticoid receptor (Homo sapiens) (UniProt P04150); experiment: qHTS assay for small molecule agonists of glucocorticoid receptor signaling (AID 588532; active = well fitted curve in the direction sought with a large enough effect in the signal ratio, with a control signal flat; the % refers to the signal ratio); conditions: HeLa MMTV-bla, beta-lactamase ratio, agonist, 18 h; stronger effect = higher value; percent of dexamethasone control, DMSO zero
# Chain of Glucocorticoid receptor (Homo sapiens) (P04150 whole entry, looked up): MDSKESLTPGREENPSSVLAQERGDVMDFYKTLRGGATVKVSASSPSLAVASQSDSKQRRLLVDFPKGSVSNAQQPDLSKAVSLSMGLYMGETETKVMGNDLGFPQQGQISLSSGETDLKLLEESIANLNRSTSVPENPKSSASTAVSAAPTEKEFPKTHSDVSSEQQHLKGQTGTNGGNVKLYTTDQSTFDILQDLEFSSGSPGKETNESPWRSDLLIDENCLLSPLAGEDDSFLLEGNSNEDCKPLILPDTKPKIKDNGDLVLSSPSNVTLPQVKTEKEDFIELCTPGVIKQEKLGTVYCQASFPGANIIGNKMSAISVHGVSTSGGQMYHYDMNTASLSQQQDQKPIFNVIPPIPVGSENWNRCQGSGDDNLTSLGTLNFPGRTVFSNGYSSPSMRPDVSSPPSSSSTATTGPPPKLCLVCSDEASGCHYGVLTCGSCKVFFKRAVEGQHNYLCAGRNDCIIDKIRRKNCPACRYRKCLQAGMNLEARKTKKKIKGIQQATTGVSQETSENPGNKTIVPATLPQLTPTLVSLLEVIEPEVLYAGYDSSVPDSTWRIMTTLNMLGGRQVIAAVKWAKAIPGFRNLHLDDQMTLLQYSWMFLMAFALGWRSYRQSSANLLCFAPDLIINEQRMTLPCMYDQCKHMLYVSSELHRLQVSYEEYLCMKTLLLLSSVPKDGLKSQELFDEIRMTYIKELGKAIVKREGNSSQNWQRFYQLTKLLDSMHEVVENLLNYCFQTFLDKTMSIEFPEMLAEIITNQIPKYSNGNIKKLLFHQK
# Summary of the method: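 Stimulation of a glucocorticoid response element-driven beta-lactamase gene was measured in HeLa cells. Responses were scaled between DMSO basal and 0.1 uM dexamethasone, then fitted for half-maximal stimulation.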
# [16] = target: ATP-dependent 6-phosphofructokinase (Trypanosoma brucei brucei) (UniProt O15648); experiment: qHTS Assay to Find Inhibitors of T. brucei phosphofructokinase: hit validation (AID 492961);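 also: luminescence reports ADP formed as PFK phosphorylates fructose-6-phosphate with ATP; series mostly up to about 51 µM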
# Chain of ATP-dependent 6-phosphofructokinase (Trypanosoma brucei brucei) (O15648 whole entry, looked up): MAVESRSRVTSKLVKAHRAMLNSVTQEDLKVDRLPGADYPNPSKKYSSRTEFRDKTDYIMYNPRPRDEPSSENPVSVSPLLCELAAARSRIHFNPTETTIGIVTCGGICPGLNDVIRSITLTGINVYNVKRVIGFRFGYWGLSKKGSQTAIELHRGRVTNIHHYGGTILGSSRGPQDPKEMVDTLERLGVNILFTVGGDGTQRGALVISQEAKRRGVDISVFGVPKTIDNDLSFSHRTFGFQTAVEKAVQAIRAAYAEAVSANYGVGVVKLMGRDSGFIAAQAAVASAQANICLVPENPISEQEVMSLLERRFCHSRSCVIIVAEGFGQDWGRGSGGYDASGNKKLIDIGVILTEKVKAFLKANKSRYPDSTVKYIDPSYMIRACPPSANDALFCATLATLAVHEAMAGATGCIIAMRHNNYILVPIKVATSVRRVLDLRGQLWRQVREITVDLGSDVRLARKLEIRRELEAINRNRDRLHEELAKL
# Summary of the method: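 Reaction: 0.1 M triethanolamine pH 8.0, 5 mM MgCl2, F6P 0.5 mM, ATP 0.1 mM, PFK 1.25 nM, 45 min RT. Read-out: ADP-Glo luminescence. Analysis: concentration-response fits, classed by r2 and efficacy.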
smiles,measurement,setting,value
Oc1ccc2ccccc2c1SSc1c(O)ccc2ccccc12,Potency,[1],inactive
same,Potency,[2],inactive
same,outcome,[3],inactive
same,Potency,[4],inactive
same,viability change,[4],7.1%
same,outcome,[5],inactive
same,outcome,[6],inactive
same,Potency,[7],inactive
same,Potency,[8],inactive
same,Potency,[9],inactive
Nc1nc(N)c(N=O)c(OCC2CCCCC2)n1,Potency,[1],inactive
same,outcome,[3],inactive
same,Potency,[4],inactive
same,viability change,[4],-2.98%
same,outcome,[5],inactive
same,outcome,[6],inactive
same,Potency,[7],inactive
same,Potency,[8],inactive
same,Potency,[9],inactive
O=C(O)c1cccnc1Nc1cccc(C(F)(F)F)c1,Potency,[1],inactive
same,Potency,[2],inactive
same,outcome,[3],inactive
same,activation,[10],1.5% (inactive)
same,outcome,[5],inactive
same,Potency,[11],inactive
same,outcome,[6],inactive
same,Potency,[7],inactive
same,Potency,[8],inactive
same,Potency,[12],inactive
same,Potency,[9],inactive
CC1(C)NC(=O)N(c2ccc([N+](=O)[O-])c(C(F)(F)F)c2)C1=O,Potency,[1],inactive
same,Potency,[2],inactive
same,outcome,[3],inactive
same,activation,[10],-3.25% (inactive)
same,outcome,[5],inactive
same,Potency,[11],inactive
same,outcome,[6],inactive
same,Potency,[7],inactive
same,Potency,[8],inactive
same,Potency,[12],inactive
same,Potency,[9],inactive
same,outcome,[13],inactive
same,outcome,[14],inactive
Cc1cc(O)c2c(c1)C(=O)c1cc(O)cc(O)c1C2=O,Potency,[1],inactive
same,Potency,[2],inactive
same,outcome,[3],inactive
same,activation,[10],10.2% (inactive)
same,Potency,[4],inactive
same,viability change,[4],-15.1%
same,outcome,[5],inactive
same,Potency,[11],inactive
same,outcome,[6],inactive
same,Potency,[7],inactive
same,Potency,[9],inactive
same,activation,[15],-3.03% (inactive) and -5.65% (inactive)
CCC(C)(Oc1ccc(C2(c3ccc(OC(C)(CC)C(=O)O)cc3)CCCCC2)cc1)C(=O)O (stereo not drawn),outcome,[16],inactive
COc1ccc2cc([C@H](C)C(=O)O)ccc2c1,Potency,[1],inactive
same,outcome,[16],inactive
same,Potency,[2],inactive
same,outcome,[3],inactive
same,Potency,[4],inactive
same,viability change,[4],-8.13%
same,outcome,[5],inactive
same,Potency,[11],inactive
same,outcome,[6],inactive
same,Potency,[7],inactive
same,Potency,[8],inactive
same,Potency,[9],inactive
Nc1ccn([C@@H]2O[C@H](CO)[C@@H](O)C2O)c(=O)n1 (stereo partly drawn),Potency,[1],inactive
same,outcome,[16],inactive
same,Potency,[2],inactive
same,outcome,[3],inactive
same,outcome,[5],inactive
same,outcome,[6],inactive
same,Potency,[7],inactive
same,Potency,[8],inactive
COc1ccccc1N1CCN(CCN(C(=O)C2CCCCC2)c2ccccn2)CC1,Potency,[1],inactive
same,Potency,[2],inactive
same,outcome,[3],inactive
same,activation,[10],-4.06% (inactive)
same,outcome,[5],inactive
same,Potency,[11],inactive
same,outcome,[6],inactive
same,Potency,[7],inactive
same,Potency,[8],inactive
same,Potency,[9],inactive
O=c1cc(N2CCOCC2)oc2c(-c3ccccc3)cccc12,Potency,[1],inactive
same,Potency,[2],inactive
same,activation,[10],-3.19% (inactive)
same,Potency,[4],9.2 µM (active)
same,viability change,[4],-18.1%
same,outcome,[5],inactive
same,Potency,[11],inactive
same,outcome,[6],inactive
same,Potency,[7],inactive
same,Potency,[8],inactive
same,Potency,[12],inactive
same,Potency,[9],inactive
same,outcome,[13],inactive
O=C(O)c1cn(-c2ccc(F)cc2)c2cc(N3CCNCC3)c(F)cc2c1=O,outcome,[16],inactive
NC(=NCc1ccccc1)NC(=O)c1nc(Cl)c(N)nc1N,Potency,[1],5.01 µM (active)
same,Potency,[2],inactive
same,outcome,[3],inactive
same,activation,[10],0.438% (inactive)
same,Potency,[4],inactive
same,viability change,[4],2.7%
same,outcome,[5],inactive
same,Potency,[11],inactive
same,outcome,[6],inactive
same,Potency,[7],inactive
same,Potency,[8],inactive
same,Potency,[9],inactive
O=C1CCc2ccc(OCCCCN3CCN(c4cccc(Cl)c4Cl)CC3)cc2N1,outcome,[16],inactive
CNC[C@@H](O)[C@@H](O)[C@H](O)[C@H](O)CO,outcome,[16],inactive
CC(C)c1ccc2c(c1)c(SC(C)(C)C)c(CC(C)(C)C(=O)O)n2Cc1ccc(Cl)cc1,Potency,[1],inactive
same,Potency,[2],inactive
same,outcome,[3],inactive
same,activation,[10],1.38% (inactive)
same,outcome,[5],inactive
same,Potency,[11],inactive
same,outcome,[6],inactive
same,Potency,[7],inactive
same,Potency,[8],inactive
same,Potency,[12],25.1 µM (active) and 50.1 µM (active)
same,outcome,[13],inactive
CC(=O)O[C@H]1C(=O)[C@@]2(C)C([C@H](OC(=O)c3ccccc3)[C@]3(O)C[C@H](OC(=O)[C@H](O)[C@@H](NC(=O)c4ccccc4)c4ccccc4)C(C)=C1C3(C)C)[C@]1(OC(C)=O)CO[C@@H]1C[C@@H]2O (stereo partly drawn),Potency,[1],inactive
same,Potency,[2],inactive
same,activation,[10],0.562% (inactive)
same,outcome,[5],inactive
same,Potency,[11],0.0092 µM (active)
same,Potency,[7],inactive
same,Potency,[8],inactive
same,Potency,[12],inactive
C[C@H](Cc1ccc(O)c(O)c1)[C@@H](C)Cc1ccc(O)c(O)c1,Potency,[1],inactive
same,Potency,[2],inactive
same,outcome,[5],inactive
same,Potency,[11],inactive
same,Potency,[7],inactive
same,Potency,[8],inactive
same,Potency,[9],22.4 µM (active)
O=C1c2ccccc2-c2n[nH]c3cccc1c23,Potency,[1],inactive
same,outcome,[16],inactive
same,Potency,[2],inactive
same,outcome,[3],inactive
same,activation,[10],0.75% (inactive)
same,Potency,[11],inactive
same,Potency,[7],inactive
same,Potency,[8],21.3 µM (active)
same,Potency,[9],inactive
same,outcome,[13],inactive
NNc1nncc2ccccc12,Potency,[1],inactive
same,outcome,[16],inactive
same,Potency,[4],inactive
same,viability change,[4],-2.74%
same,outcome,[5],inactive
same,Potency,[11],inactive
same,outcome,[6],inactive
same,Potency,[7],inactive
same,Potency,[8],inactive
same,Potency,[9],inactive
O=C1NC(=O)C(c2ccccc2[N+](=O)[O-])=C1Nc1ccc(O)c(Cl)c1,Potency,[1],inactive
same,Potency,[2],inactive
same,activation,[10],1.69% (inactive)
same,Potency,[4],inactive
same,viability change,[4],5.73%
same,outcome,[5],inactive
same,outcome,[6],inactive
same,Potency,[7],inactive
same,Potency,[8],inactive
same,Potency,[12],inactive
same,Potency,[9],inactive
same,outcome,[13],inactive
Cc1ccc(NC(=O)c2ccc(CN3CCN(C)CC3)cc2)cc1Nc1nccc(-c2cccnc2)n1,outcome,[16],inactive
